Results filed as inconclusive are left out. Activity calls are given as the source filed them. Unless noted, the call rests on the fitted dose curve; in most records, active means well fitted curve in the direction sought with a large enough effect; inconclusive means small, poorly fitted or top-dose-only effect, or another doubt; inactive means no such curve, though single readings can be large; an effect the other way counts as inactive or inconclusive.
Columns and labels:
[1] = molecular target: Estrogen receptor (Homo sapiens) (UniProt P03372); experiment: qHTS assay for small molecule antagonists of estrogen receptor alpha signaling (AID 588513; active means well fitted curve in the direction sought with a large enough effect in the signal ratio, with a control signal flat, not every such curve was filed as active; the % refers to the signal ratio; further: on the % scale 0 is the no-effect control and ±100 the full control effect)
Sequence of Estrogen receptor (Homo sapiens) (P03372 whole entry, looked up): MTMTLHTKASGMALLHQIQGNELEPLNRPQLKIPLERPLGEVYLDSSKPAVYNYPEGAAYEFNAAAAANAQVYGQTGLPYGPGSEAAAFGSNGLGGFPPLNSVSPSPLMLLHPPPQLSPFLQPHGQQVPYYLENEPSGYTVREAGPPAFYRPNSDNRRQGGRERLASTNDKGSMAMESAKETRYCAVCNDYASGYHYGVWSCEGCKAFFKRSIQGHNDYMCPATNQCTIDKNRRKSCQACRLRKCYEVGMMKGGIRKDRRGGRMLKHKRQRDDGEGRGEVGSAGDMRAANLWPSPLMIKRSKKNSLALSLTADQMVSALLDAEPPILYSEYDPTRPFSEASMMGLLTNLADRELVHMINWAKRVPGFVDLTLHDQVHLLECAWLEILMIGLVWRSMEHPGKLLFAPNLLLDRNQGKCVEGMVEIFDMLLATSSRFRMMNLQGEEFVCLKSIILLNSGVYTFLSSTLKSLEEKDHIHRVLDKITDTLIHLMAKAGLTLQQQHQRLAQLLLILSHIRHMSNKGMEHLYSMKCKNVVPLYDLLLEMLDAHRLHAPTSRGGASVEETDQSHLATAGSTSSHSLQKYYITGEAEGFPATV
Outline: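 ER-alpha-UAS-bla GripTite HEK 293 cells in medium with 2% charcoal/dextran-treated FBS were preincubated 4 h at 37 C, dosed with compound (1:2 titration), stimulated with 0.5nM 17-beta-estradiol for 18 h, then read by CCF4 beta-lactamase fluorescence.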

[2] = molecular target: Estrogen receptor (Homo sapiens) (UniProt P03372); experiment: qHTS assay for small molecule agonists of estrogen receptor alpha signaling (AID 588514; calls by dose curve;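 further: 0% = vehicle only and 100% = reference agonist; nearly all actives have a fitted effect of over 70% in size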)
Outline: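 Efficacy is expressed against 20 nM 17-beta-estradiol (100%) and DMSO basal (0%); EC50 from Hill equation. Assay: beta-lactamase reporter in ER-alpha-UAS-bla HEK 293 cells, 18 h compound incubation, CCF4 detection.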

[3] = molecular target: Bile acid receptor (Homo sapiens) (UniProt Q96RI1); experiment: qHTS assay for small molecule antagonists of farnesoid X receptor signaling (AID 588526; calls by dose curve; further: on the % scale 0 is the no-effect control and ±100 the full control effect)
Sequence of Bile acid receptor (Homo sapiens) (Q96RI1 whole entry, looked up): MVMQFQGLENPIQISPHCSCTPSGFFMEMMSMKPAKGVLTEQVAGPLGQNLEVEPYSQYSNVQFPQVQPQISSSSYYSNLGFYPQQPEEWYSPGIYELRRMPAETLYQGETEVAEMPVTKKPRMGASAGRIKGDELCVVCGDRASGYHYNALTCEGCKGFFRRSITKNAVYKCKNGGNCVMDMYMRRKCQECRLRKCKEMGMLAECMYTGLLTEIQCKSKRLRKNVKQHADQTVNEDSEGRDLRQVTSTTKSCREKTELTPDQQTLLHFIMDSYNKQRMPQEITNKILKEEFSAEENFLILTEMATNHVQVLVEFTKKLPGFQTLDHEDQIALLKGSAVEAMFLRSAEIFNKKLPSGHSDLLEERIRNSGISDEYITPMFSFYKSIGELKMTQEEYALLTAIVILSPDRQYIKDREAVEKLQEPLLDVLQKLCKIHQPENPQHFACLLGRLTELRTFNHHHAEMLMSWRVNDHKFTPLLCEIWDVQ
Outline: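 Concentration-response titrations were fitted to the Hill equation for half-maximal inhibition and maximal response, with data normalised to 50 uM chenodeoxycholic acid and DMSO control wells. Cells: FXR-UAS-bla HEK293T, dialyzed FBS.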

[4] = qHTS assay for small molecule antagonists of peroxisome proliferator-activated receptor delta signaling (AID 588535; active means well fitted inhibition curve with a large enough effect in the signal ratio, with a control signal flat, not every such curve was filed as active; the % refers to the signal ratio;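 on max response: cells co-treated with a PPAR-delta agonist as stimulator during compound exposure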); conditions: HEK293T PPARd-UAS-bla, beta-lactamase FRET ratio, 18 h; 460 nm channel
Outline: (§1)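 Inhibition of PPAR-delta response element-driven beta-lactamase expression is measured in HEK293T cells exposed to a compound titration series for 18 hrs at 37 C. Half-maximal inhibition comes from Hill equation fitting.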

[5] = molecular target: Peroxisome proliferator-activated receptor delta (Homo sapiens) (UniProt Q03181); experiment: as above
Sequence of Peroxisome proliferator-activated receptor delta (Homo sapiens) (Q03181 whole entry, looked up): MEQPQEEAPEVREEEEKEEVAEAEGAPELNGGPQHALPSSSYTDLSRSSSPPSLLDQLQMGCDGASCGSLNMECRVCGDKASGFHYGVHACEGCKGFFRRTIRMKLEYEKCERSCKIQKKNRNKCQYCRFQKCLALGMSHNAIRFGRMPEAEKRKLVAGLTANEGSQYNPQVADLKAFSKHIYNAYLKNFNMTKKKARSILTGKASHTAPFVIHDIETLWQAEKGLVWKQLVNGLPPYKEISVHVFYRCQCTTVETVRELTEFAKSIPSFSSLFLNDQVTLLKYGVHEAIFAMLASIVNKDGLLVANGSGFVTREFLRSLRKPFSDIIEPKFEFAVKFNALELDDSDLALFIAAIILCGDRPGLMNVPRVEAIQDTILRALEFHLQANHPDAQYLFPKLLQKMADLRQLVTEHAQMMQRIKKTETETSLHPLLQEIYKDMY
Outline: as §1

[6] = molecular target: Vitamin D3 receptor (Homo sapiens) (UniProt P11473); experiment: qHTS assay for small molecule antagonists of vitamin D receptor signaling (AID 588541; calls by dose curve;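 further: receptor activated by calcitriol during compound treatment; series mostly up to about 77 µM; on the % scale 0 is the no-effect control and ±100 the full control effect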)
Sequence of Vitamin D3 receptor (Homo sapiens) (P11473 whole entry, looked up): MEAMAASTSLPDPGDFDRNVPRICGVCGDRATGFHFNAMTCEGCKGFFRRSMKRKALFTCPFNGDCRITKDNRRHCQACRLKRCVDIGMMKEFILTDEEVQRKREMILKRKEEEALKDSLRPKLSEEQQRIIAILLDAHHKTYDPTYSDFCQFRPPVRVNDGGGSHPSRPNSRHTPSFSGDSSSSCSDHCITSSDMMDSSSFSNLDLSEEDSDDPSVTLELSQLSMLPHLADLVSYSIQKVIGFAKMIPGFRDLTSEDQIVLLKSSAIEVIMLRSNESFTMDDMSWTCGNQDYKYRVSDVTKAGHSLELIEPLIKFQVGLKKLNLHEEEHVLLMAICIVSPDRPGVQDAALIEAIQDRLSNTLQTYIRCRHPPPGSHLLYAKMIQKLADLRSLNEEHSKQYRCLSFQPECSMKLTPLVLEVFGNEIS
Outline: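 VDR-UAS-bla HEK293T cells (2000/well, 2% charcoal-stripped FBS) were treated with titrated compounds plus 1-alpha,25-dihydroxyvitamin D3 (50 nM or 3 nM final) for 16 h at 37 C. CCF4 beta-lactamase fluorescence was read; Hill fits gave IC50.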

[7] = molecular target: Vitamin D3 receptor (Homo sapiens) (UniProt P11473); experiment: qHTS assay for small molecule agonists of vitamin D receptor signaling (AID 588543; calls by dose curve;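 further: 0% = DMSO basal and 100% = reference agonist control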)
Outline: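 GeneBLAzer VDR-UAS-bla HEK293T cells in 2% charcoal-stripped FBS medium were dosed with compound titrations for 16 h at 37 °C; CCF4 β-lactamase readout (405 nm ex, 460/530 nm em). EC50 and efficacy from Hill fits, normalized to 50 nM calcitriol (100%) and DMSO (0%).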

[8] = qHTS assay for small molecule agonists of retinoid X receptor alpha signaling (AID 588544; calls by dose curve;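 on activation: 0% = DMSO basal wells and 100% = reference agonist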); conditions: HEK293T RXRa-UAS-bla, beta-lactamase reporter, 18 h; 530 nm emission
[9] = molecular target: Retinoic acid receptor RXR-alpha (Homo sapiens) (UniProt P19793); experiment: as above
Sequence of Retinoic acid receptor RXR-alpha (Homo sapiens) (P19793 whole entry, looked up): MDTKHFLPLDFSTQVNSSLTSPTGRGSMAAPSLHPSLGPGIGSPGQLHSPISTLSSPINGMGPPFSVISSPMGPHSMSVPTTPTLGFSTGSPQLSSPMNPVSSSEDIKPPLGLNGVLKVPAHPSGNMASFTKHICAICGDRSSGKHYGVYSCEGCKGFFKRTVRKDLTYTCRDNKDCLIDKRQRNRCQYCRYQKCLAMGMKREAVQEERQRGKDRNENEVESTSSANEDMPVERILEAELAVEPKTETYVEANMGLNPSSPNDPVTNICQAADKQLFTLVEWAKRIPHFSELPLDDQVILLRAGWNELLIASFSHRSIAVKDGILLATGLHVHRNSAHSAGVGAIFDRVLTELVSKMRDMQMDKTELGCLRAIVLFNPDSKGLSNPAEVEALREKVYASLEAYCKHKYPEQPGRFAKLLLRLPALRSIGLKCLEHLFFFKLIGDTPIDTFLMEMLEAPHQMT

[10] = molecular target: Thyroid hormone receptor beta (Homo sapiens) (UniProt P10828); experiment: qHTS assay for small molecule agonists of thyroid hormone receptor beta signaling (AID 588545; calls by dose curve;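 further: 0% = DMSO only and 100% = 10 nM T3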)
Sequence of Thyroid hormone receptor beta (Homo sapiens) (P10828 whole entry, looked up): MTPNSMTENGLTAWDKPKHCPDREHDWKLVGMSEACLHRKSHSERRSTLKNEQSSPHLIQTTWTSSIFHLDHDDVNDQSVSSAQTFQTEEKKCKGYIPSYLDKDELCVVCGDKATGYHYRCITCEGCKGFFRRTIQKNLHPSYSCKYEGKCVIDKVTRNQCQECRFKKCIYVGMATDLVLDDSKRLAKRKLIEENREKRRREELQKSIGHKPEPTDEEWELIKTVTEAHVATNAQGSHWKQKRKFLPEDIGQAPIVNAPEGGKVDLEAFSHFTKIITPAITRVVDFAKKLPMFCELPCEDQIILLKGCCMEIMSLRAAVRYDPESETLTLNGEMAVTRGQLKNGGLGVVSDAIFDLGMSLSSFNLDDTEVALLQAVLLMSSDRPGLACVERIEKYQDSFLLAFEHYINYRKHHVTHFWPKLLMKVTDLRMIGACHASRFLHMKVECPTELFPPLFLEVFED
Outline: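 Compounds were tested as agonists in TR-UAS-bla-GripTite HEK 293 cells. After 18 hrs at 37 C, CCF4 substrate was added and fluorescence read after 2 hrs at room temperature.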

[11] = qHTS assay for small molecule antagonists of retinoid X receptor alpha signaling (AID 588546; active means well fitted inhibition curve with a large enough effect in the signal ratio, with a control signal flat, not every such curve was filed as active; the % refers to the signal ratio;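 further: cells stimulated with 9-cis-retinoic acid as agonist; on the % scale 0 is the no-effect control and ±100 the full control effect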); conditions: HEK293T RXRa-UAS-bla, beta-lactamase ratio, antagonist mode; measured here: W530 green channel, cytotoxicity proxy
Outline: (§2)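 Beta-lactamase reporter inhibition, read as CCF4 fluorescence ratio (ex 405, em 460/530 nm) after 2 h at RT. HEK293T UAS-bla cells, 2500/well, were stimulated with 9-cis-RA at 500 or 100 nM final alongside test compound for 18 h at 37 C.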

[12] = molecular target: Retinoic acid receptor RXR-alpha (Homo sapiens) (UniProt P19793); experiment: as above; conditions: HEK293T RXRa-UAS-bla, beta-lactamase ratio, antagonist mode
Outline: as §2

[13] = molecular target: Thyroid hormone receptor beta (Homo sapiens) (UniProt P10828); experiment: qHTS assay for small molecule antagonists of thyroid hormone receptor beta signaling (AID 588547; active means well fitted inhibition curve with a large enough effect in the signal ratio, with a control signal flat, not every such curve was filed as active; the % refers to the signal ratio); conditions: TR-UAS-bla HEK293, beta-lactamase ratio, antagonist mode, 18 h
Outline: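 TR-UAS-bla GripTite HEK293 cells in 2% charcoal/dextran FBS medium were preincubated 4 h at 37 C, given compound (0.59 nM to 92 uM) plus 0.4 nM T3 (final) for 18 h, then CCF4 for 2 h at RT; Hill fit gave IC50.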

[14] = qHTS assay for small molecule agonists of the antioxidant response element (ARE) signaling pathway (AID 651741; active means well fitted activation curve with a large enough effect in the signal ratio; the % refers to the signal ratio; further: % of control where 0% means no effect)
Outline: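 Reporter: beta-lactamase under ARE, stably in HepG2. Exposure: 16 h, 37 C, compounds delivered in DMSO by pin tool after 5 h cell preincubation. Readout: FRET substrate fluorescence after 2 h at RT.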

[15] = qHTS assay for small molecule activators of the p53 signaling pathway (AID 651743; active means well fitted activation curve with a large enough effect in the signal ratio, not every such curve was filed as active; the % refers to the signal ratio; further: series mostly up to about 92 µM; % of control where 0% means no effect); conditions: HCT-116 p53RE-bla, beta-lactamase FRET ratio, 16 h; stronger effect = higher value
Outline: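 Agonist-mode quantitative HTS in HCT-116 cells carrying a p53-response-element beta-lactamase reporter; 16 h compound treatment at 37 C, then FRET substrate loading for 2 h at room temperature and fluorescence read.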

[16] = qHTS assay for small molecule activators of the nuclear factor-kappa B (NF-kB) signaling pathway (AID 651749; active means well fitted activation curve with a large enough effect in the signal ratio; the % refers to the signal ratio; further: series mostly up to about 77 µM; % of control where 0% means no effect); conditions: NF-kB-bla ME-180 cells, beta-lactamase FRET ratio, 16 h; stronger effect = higher value
Outline: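 Human ME-180 cervical cells with an NF-kB-bla construct; compounds added via 23 nL pin transfer, DMSO as vehicle; incubation 16 hr. Reporter activity measured by FRET disruption.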

[17] = qHTS assay for environmental chemicals that activate the Aryl hydrocarbon Receptor (AhR) signaling pathway (AID 651777); conditions: 1A2-DRE human hepatoma cells, luciferase, 24 h; stronger effect = higher value; further: % of control where 0% means no effect; nearly all actives have a fitted effect of over 15% in size
Outline: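 Human hepatoma 1A2-DRE cells stably carrying a DRE/CYP1A2 promoter–luciferase reporter, 1,200 cells/well, exposed to compound 24 hr at 37 C. Luciferase read by One-Glo luminescence after 30 min at room temperature; increased signal marks AhR activation.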

[18] = molecular target: Peroxisome proliferator-activated receptor alpha (Homo sapiens) (UniProt Q07869); experiment: qHTS assay for small molecule agonists of the peroxisome proliferator-activated receptor alpha (PPARalpha) signaling pathway (AID 651778); conditions: PathHunter PPARalpha complementation, chemiluminescence, 6 h; stronger effect = higher value; further: % of control where 0% means no effect
Sequence of Peroxisome proliferator-activated receptor alpha (Homo sapiens) (Q07869 whole entry, looked up): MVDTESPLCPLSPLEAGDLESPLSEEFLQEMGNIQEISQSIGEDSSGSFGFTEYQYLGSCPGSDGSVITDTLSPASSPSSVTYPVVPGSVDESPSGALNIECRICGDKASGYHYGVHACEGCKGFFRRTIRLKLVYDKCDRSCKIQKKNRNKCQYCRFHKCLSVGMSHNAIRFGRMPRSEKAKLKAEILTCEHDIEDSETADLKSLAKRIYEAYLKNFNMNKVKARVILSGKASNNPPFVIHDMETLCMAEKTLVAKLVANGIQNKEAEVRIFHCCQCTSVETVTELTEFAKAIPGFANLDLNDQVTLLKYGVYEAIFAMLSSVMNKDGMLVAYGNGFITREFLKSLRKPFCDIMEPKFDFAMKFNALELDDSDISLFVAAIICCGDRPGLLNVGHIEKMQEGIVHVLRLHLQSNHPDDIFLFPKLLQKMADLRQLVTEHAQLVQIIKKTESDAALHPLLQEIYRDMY
Outline: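 Cells plated at 2,000/well and held overnight at 37 C, 5% CO2, then compound added by pin tool for 6 hr; after PathHunter detection reagent and 60 min at room temperature, chemiluminescence from enzyme complementation was read.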

[19] = qHTS assay for small molecule agonists of the antioxidant response element (ARE) signaling pathway measured by Nrf2-dependant transcriptional activity (AID 720636; active means well fitted curve in the direction sought with a large enough effect in the repeat runs; an effect the other way counts as inactive or inconclusive; further: % of control where 0% means no effect)
Outline: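 ARE-luc HepG2 cells carrying an Nrf2-responsive luciferase reporter, in medium with 1% dialyzed FBS, exposed to compound for 16 hr at 37 C, 5% CO2. Luminescence read 30 min after ONE-Glo addition.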

[20] = qHTS assay for cell viability of HEK293 cells (AID 743288); conditions: ATP luminescence (CellTiter-Glo), 18 h; max response: stronger effect = lower value; further: potency means the concentration at half of the fitted maximal effect; nearly all actives have a fitted effect of over 50% in size
Outline: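 After 18 h compound exposure at 37 C, parental HEK293 cells (2,000/well) are lysed with CellTiter-Glo and luminescence is read following 30 min at room temperature.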

[21] = qHTS assay for cell viability of the p53RE-bla HCT-116 cell line (AID 743292); further: potency means the concentration at half of the fitted maximal effect; nearly all actives have a fitted effect of over 55% in size
Outline: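 CellSensor p53RE-bla HCT-116 cells (4,000/well) pre-incubated 5 h at 37 C, then exposed to compounds in DMSO for 16 h at 37 C. Viability read as ATP content by CellTiter-Glo luminescence after 30 min at room temperature.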

Furin (Homo sapiens) = Furin (Homo sapiens) (UniProt P09958); experiment: Furin counterscreen qHTS for Zika virus inhibitors (AID 1347149);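 further: purified recombinant full-length human furin enzyme at 5 nM; fluorescence gain from furin cutting a BOC-RVRR-AMC peptide substrate over 15 min; top concentration of the series differs between compounds; plate controls were no-inhibitor control for no effect and no-enzyme control for full effect; nearly all actives have a fitted effect of over 70% in size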
Sequence of Furin (Homo sapiens) (P09958 whole entry, looked up): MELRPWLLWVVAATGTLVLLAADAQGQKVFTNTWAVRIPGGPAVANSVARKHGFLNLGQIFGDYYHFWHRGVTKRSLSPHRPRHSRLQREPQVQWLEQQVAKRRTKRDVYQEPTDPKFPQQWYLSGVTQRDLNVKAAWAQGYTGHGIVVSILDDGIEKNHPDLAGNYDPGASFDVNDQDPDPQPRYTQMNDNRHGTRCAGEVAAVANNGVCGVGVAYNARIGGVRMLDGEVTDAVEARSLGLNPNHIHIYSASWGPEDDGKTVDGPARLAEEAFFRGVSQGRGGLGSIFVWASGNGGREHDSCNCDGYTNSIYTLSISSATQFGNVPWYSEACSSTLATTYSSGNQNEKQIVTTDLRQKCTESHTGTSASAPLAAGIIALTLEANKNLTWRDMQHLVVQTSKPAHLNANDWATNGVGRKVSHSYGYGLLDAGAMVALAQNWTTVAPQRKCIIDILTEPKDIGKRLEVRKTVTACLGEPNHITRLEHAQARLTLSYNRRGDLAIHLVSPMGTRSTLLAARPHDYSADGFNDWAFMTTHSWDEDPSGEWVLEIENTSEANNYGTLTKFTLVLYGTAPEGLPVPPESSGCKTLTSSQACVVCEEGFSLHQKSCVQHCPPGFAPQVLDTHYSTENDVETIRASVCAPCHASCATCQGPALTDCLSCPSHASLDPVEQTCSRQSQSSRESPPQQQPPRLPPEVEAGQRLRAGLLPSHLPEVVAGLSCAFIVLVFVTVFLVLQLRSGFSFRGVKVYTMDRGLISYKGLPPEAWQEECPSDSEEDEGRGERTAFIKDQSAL
Outline: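 Counterscreen measures cleavage of 2 microM BOC-RVRR-AMC, below its ~15 microM Km, by 5 nM full-length human furin at pH 7.0 after a 15-min compound preincubation. Inhibition derives from the 15-min fluorescence increase at 37C.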

[22] = Confirmatory screen GU Rhodamine qHTS for Zika virus inhibitors qHTS (AID 1347157); further: potency means the concentration at half of the fitted maximal effect; nearly all actives have a fitted effect of over 70% in size
Outline: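 Percent inhibition derives from the 15-min fluorescence change (ex 480, em 540 nm), normalized to no-enzyme and no-inhibitor wells. Reactions contained 25 nM NS2B-NS3 complex and 1.5 microM substrate in 10 mM Tris-HCl pH 8.0.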

[23] = ZIKV-mCherry secondary qHTS for Zika virus inhibitors (AID 1347158); further: top concentration of the series differs between compounds
Outline: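 Compounds were tested in Vero monkey kidney cells infected with recombinant mCherry-expressing Zika virus at MOI 1 for 48-72 h at 37 °C. Fixed cells were nuclear-stained and imaged, and infection rate was taken as the fraction of mCherry-positive cells.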

[24] = Confirmatory screen NINDS Rhodamine qHTS for Zika virus inhibitors (AID 1347161); further: potency means the concentration at half of the fitted maximal effect; nearly all actives have a fitted effect of over 60% in size
Outline: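 In 10 mM Tris-HCl pH 8.0 containing 0.01% Tween 20, linked NS2B-NS3 protease (25 nM final) is exposed to test compounds for 15 min. Cleavage of 1.5 microM Rhodamine110 substrate is tracked by fluorescence over 15 min.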

[25] = system: Zika virus NS2B-NS3 protease (linked); experiment: 384 well plate NINDS AMC confirmatory qHTS for Zika virus inhibitors (AID 1347163); further: potency means the concentration at half of the fitted maximal effect; nearly all actives have a fitted effect of over 50% in size
Outline: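 Fluorescence at 355/460 nm was read after 25 minutes of cleavage of 30 microM Ac-VKTGKR-AMC at room temperature, in the dark. Before substrate addition, compounds (up to 1 mM final) sat ~15 minutes with 5, 30 or 60 nM linked protease. Signals were normalized to no-enzyme and no-inhibitor wells.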

[26] = system: Zika virus NS2B-NS3 protease (linked construct); experiment: 384 well plate NINDS Rhodamine confirmatory qHTS for Zika virus inhibitors (AID 1347164);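 further: fluorescence from protease cleavage of Ac-LKRR-rhodamine 110 substrate; potency means the concentration at half of the fitted maximal effect; nearly all actives have a fitted effect of over 65% in size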
Outline: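 Linked protease at a final 5 nM, 30 nM or 60 nM was preincubated ~15 min with compounds, then given 10 microM Ac-LKRR-Rhodamine 110. Fluorescence (ex 485/em 538 nm) after 25 min in the dark at room temperature.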

[27] = molecular target: Nuclear receptor subfamily 1 group I member 2 (Rattus norvegicus) (UniProt Q9R1A7); experiment: qHTS assay for small molecule activators of the rat pregnane X receptor (rPXR) signaling pathway (AID 651751; call rule not given here; further: 0% is about no effect); conditions: rPXR reporter cells, luciferase (One-Glo), 24 h
Sequence of Nuclear receptor subfamily 1 group I member 2 (Rattus norvegicus) (Q9R1A7 whole entry, looked up): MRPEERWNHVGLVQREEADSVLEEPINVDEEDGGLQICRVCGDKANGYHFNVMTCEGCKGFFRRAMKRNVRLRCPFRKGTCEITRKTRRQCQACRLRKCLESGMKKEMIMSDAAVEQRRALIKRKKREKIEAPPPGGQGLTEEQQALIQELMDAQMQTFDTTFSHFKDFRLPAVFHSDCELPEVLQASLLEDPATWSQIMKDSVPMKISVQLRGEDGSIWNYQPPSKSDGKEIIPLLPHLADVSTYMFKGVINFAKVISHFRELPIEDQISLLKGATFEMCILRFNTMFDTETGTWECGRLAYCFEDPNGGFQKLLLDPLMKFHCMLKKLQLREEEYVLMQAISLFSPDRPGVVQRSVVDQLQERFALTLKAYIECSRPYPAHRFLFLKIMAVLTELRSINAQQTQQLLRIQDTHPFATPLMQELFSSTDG

[28] = qHTS assay for small molecule activators of the human pregnane X receptor (PXR) signaling pathway (AID 720659; call rule not given here; further: 0% is about no effect)

CCN(Cc1cccc(S(=O)(=O)O)c1)c1ccc(C(=C2C=CC(=[N+](CC)Cc3cccc(S(=O)(=O)O)c3)C=C2)c2ccccc2S(=O)(=O)[O-])cc1
-12.5%: max response [11]
inactive: Potency [1] | outcome [2] | outcome [3] | outcome [5] | Potency [6] | outcome [7] | outcome [9] | outcome [10] | max response [12] 8.56% | activity change % (negative = inhibition) [13] -4.53% | Potency [14] | activation [15] 1.38% | activation [16] 1.84% | activation [17] -6.97% | max response [18] -9.68% | outcome [19] | Potency (Furin (Homo sapiens)) | Potency [23] | max response [27] -11% | outcome [28]
-15.8%: max response [4]
-7.12%: max response [8]
active: Potency [20] 35.5 µM | Potency [21] 31.6 µM | Potency [22] 3.55 µM | Potency [24] 3.55 µM | Potency [25] 200 µM | Potency [26] 14.1 µM

From PubChem BioAssay (NCATS)
